Source: the supplement of paper PMC6805474

Experiments:
[1] = tested on: Schistosoma mansoni schistosomula (LE); test: XTT viability relative to DMSO control; higher = more viable (less active); conditions: 72 h; 10 µM
Protocol: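 XTT/PMS was then added for a further 24 h (72 h total) and A450 was read. % viability = (sample - heat-killed control)/(DMSO control - heat-killed control) x 100, from duplicate wells in two independent experiments.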

[2] = tested on: Schistosoma mansoni schistosomula (NMRI); test: phenotypic severity score (0-4); higher = more antischistosomal effect, active = 2 or more; conditions: 10 µM
[3] = tested on: Schistosoma mansoni schistosomula (Liberian); test: drug effect (1 - score/DMSO control score) (fraction); higher = more antischistosomal effect, active = 0.5 or more; extreme values may be limits of the assay; conditions: 10 µM
Outline: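 Drug effect was calculated by comparing the mean score of the test wells with the mean score of the DMSO wells, and any negative value was set to zero. Duplicate wells of 50 Liberian-strain S. mansoni schistosomula, mechanically transformed from cercariae and pre-incubated at least 12 h, received 10 µM compound in Medium 199 with 5% FCS at 37 °C, 5% CO2, with 0.1% DMSO in the comparison wells. Visual scoring at 10× took place at 24, 48 and 72 h on a quarter-point scale from 3 (normal) to 0 (dead), and a plate counted only if its DMSO wells averaged at least 2.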
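For phenotypic severity score (0-4) in this document: visual microscopic scoring of shape, motility and density changes versus 0.5% DMSO solvent controls, one point per descriptor, degeneracy or death scored 4, mean of duplicate wells.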

COc1ccc(CCN2CCC(NCc3cccc(N(C)C)c3)CC2)cc1
98.6%: XTT viability [1]
inactive: phenotypic severity score ([2]; 24 h) 0 | phenotypic severity score ([2]; 48 h) 0 | phenotypic severity score ([2]; 72 h) 0 | drug effect ([3]; 24 h) < 0 | drug effect ([3]; 48 h) 0.027 | drug effect ([3]; 72 h) 0.0303

CNC(=O)c1cc(S(=O)(=O)N2CCN(c3ccccn3)CC2)cs1
73.4%: XTT viability [1]
inactive: phenotypic severity score ([2]; 24 h) 0 | phenotypic severity score ([2]; 48 h) 0 | phenotypic severity score ([2]; 72 h) 0 | drug effect ([3]; 24 h) 0.1 | drug effect ([3]; 48 h) 0.135 | drug effect ([3]; 72 h) 0.111

O=C(COc1cccc(F)c1)Nc1nc(-c2ccccn2)cs1
inactive: phenotypic severity score ([2]; 24 h) 0 | phenotypic severity score ([2]; 48 h) 0 | phenotypic severity score ([2]; 72 h) 0 | drug effect ([3]; 24 h) 0.0909 | drug effect ([3]; 48 h) 0.1 | drug effect ([3]; 72 h) 0.127
68.1%: XTT viability [1]

Cc1cc(Cl)c(S(=O)(=O)N2CCCC2)cc1OCC(=O)NC1CCCCC1
111%: XTT viability [1]
inactive: phenotypic severity score ([2]; 24 h) 0 | phenotypic severity score ([2]; 48 h) 0 | phenotypic severity score ([2]; 72 h) 0 | drug effect ([3]; 24 h) 0.1 | drug effect ([3]; 48 h) 0.189 | drug effect ([3]; 72 h) 0.212

COc1ccc(-c2cnc3ccc(N4CCCC4)nn23)cc1OC
active: phenotypic severity score ([2]; 24 h) 2 | phenotypic severity score ([2]; 48 h) 4 | phenotypic severity score ([2]; 72 h) 4 | drug effect ([3]; 24 h) 0.784 | drug effect ([3]; 48 h) 0.944 | drug effect ([3]; 72 h) 1
60.5%: XTT viability [1]

O=C(NCCc1ccn(-c2ccccc2)n1)C1CCCCC1
inactive: phenotypic severity score ([2]; 24 h) 0 | phenotypic severity score ([2]; 48 h) 0 | phenotypic severity score ([2]; 72 h) 0 | drug effect ([3]; 24 h) 0.136 | drug effect ([3]; 48 h) < 0 | drug effect ([3]; 72 h) 0.0526
74.1%: XTT viability [1]

Nc1ncc(-c2ccc(C(F)(F)F)nc2)cc1-c1ccc(C(F)(F)F)nc1
79.3%: XTT viability [1]
inactive: phenotypic severity score ([2]; 24 h) 0 | phenotypic severity score ([2]; 48 h) 0 | phenotypic severity score ([2]; 72 h) 0 | drug effect ([3]; 24 h) 0.182 | drug effect ([3]; 48 h) 0.15 | drug effect ([3]; 72 h) 0.127

Cc1nn2c(O)c3c(nc2c1-c1ccc(F)cc1)CCCC3
113%: XTT viability [1]
inactive: phenotypic severity score ([2]; 24 h) 0 | phenotypic severity score ([2]; 48 h) 0 | phenotypic severity score ([2]; 72 h) 0 | drug effect ([3]; 24 h) 0.409 | drug effect ([3]; 48 h) 0.45
active: drug effect ([3]; 72 h) 0.509

N#CCN(CCCCN1CCN(c2ccc(F)cc2)CC1)C(=O)OCc1ccccc1
inactive: phenotypic severity score ([2]; 24 h) 0 | phenotypic severity score ([2]; 48 h) 0 | phenotypic severity score ([2]; 72 h) 0 | drug effect ([3]; 24 h) 0.0811 | drug effect ([3]; 48 h) 0.111 | drug effect ([3]; 72 h) 0.125
118%: XTT viability [1]

Cn1c(=O)c2c(S(C)(=O)=O)snc2n(C)c1=O
active: phenotypic severity score ([2]; 24 h) 4 | phenotypic severity score ([2]; 48 h) 4 | phenotypic severity score ([2]; 72 h) 4 | drug effect ([3]; 24 h) 1 | drug effect ([3]; 48 h) 1 | drug effect ([3]; 72 h) 1
-0.448%: XTT viability [1]

Cc1cc(C)nc(-n2nc(C)cc2Nc2ccccc2)n1
active: phenotypic severity score ([2]; 24 h) 2 | phenotypic severity score ([2]; 72 h) 4
55.6%: XTT viability [1]
inactive: phenotypic severity score ([2]; 48 h) 1 | drug effect ([3]; 24 h) 0.0526 | drug effect ([3]; 48 h) 0.278 | drug effect ([3]; 72 h) 0.25

O=C(NCCc1c[nH]c2ccccc12)c1cc2ccccc2oc1=O
91.2%: XTT viability [1]
inactive: phenotypic severity score ([2]; 24 h) 1 | phenotypic severity score ([2]; 48 h) 0 | phenotypic severity score ([2]; 72 h) 0 | drug effect ([3]; 24 h) 0.182 | drug effect ([3]; 48 h) 0.4 | drug effect ([3]; 72 h) 0.455

Cc1cc2ccccc2n1CC(=O)N1CC(C(=O)N2CCCCC2)Oc2ccccc21 (configuration not stated)
inactive: phenotypic severity score ([2]; 24 h) 0 | phenotypic severity score ([2]; 48 h) 1 | phenotypic severity score ([2]; 72 h) 0 | drug effect ([3]; 24 h) 0.05 | drug effect ([3]; 48 h) 0.027 | drug effect ([3]; 72 h) 0.111
71.5%: XTT viability [1]

Cc1ccccc1C(=O)N1N=C(Nc2ccccc2)SC1(C)C
inactive: phenotypic severity score ([2]; 24 h) 1 | phenotypic severity score ([2]; 72 h) 0 | drug effect ([3]; 24 h) 0.0455 | drug effect ([3]; 48 h) 0.1 | drug effect ([3]; 72 h) 0.158
88.7%: XTT viability [1]
active: phenotypic severity score ([2]; 48 h) 2

Brc1c(-c2ccc3c(c2)OCO3)nc2ncccn12
99.9%: XTT viability [1]
inactive: phenotypic severity score ([2]; 24 h) 0 | phenotypic severity score ([2]; 48 h) 0 | phenotypic severity score ([2]; 72 h) 0 | drug effect ([3]; 24 h) 0.182 | drug effect ([3]; 48 h) 0.2 | drug effect ([3]; 72 h) 0.127

Cc1ccc2[nH]c(C3CCCNC3)c(-c3ccncc3)c2c1 (configuration not stated)
75.2%: XTT viability [1]
inactive: phenotypic severity score ([2]; 24 h) 0 | phenotypic severity score ([2]; 48 h) 0 | phenotypic severity score ([2]; 72 h) 0 | drug effect ([3]; 24 h) < 0 | drug effect ([3]; 48 h) < 0 | drug effect ([3]; 72 h) 0.111

CCCn1nnc(NC(=O)COc2ccc(C3CCCCC3)cc2)n1
inactive: phenotypic severity score ([2]; 24 h) 0 | phenotypic severity score ([2]; 48 h) 0 | phenotypic severity score ([2]; 72 h) 0 | drug effect ([3]; 24 h) 0.136 | drug effect ([3]; 48 h) 0.2 | drug effect ([3]; 72 h) 0.182
89.6%: XTT viability [1]

CC(C)C(C(=O)Nc1ccc(S(=O)(=O)N(C)C)cc1)c1ccc(Cl)cc1 (configuration not stated)
active: phenotypic severity score ([2]; 24 h) 2 | phenotypic severity score ([2]; 48 h) 4 | phenotypic severity score ([2]; 72 h) 4 | drug effect ([3]; 24 h) 0.955 | drug effect ([3]; 48 h) 0.85 | drug effect ([3]; 72 h) 1
29.5%: XTT viability [1]

Cc1cnc(N2CCN[C@@H](Cc3ccccc3)C2)nc1Oc1ccc(-n2ccnc2)cc1
inactive: drug effect ([3]; 24 h) 0.3
active: phenotypic severity score ([2]; 24 h) 4 | phenotypic severity score ([2]; 48 h) 4 | phenotypic severity score ([2]; 72 h) 4 | drug effect ([3]; 48 h) 0.556 | drug effect ([3]; 72 h) 1
17.8%: XTT viability [1]

O=C(c1cc2ccccc2o1)N1CCN(Cc2ccc3c(c2)OCO3)CC1
110%: XTT viability [1]
inactive: phenotypic severity score ([2]; 24 h) 0 | phenotypic severity score ([2]; 48 h) 0 | phenotypic severity score ([2]; 72 h) 0 | drug effect ([3]; 24 h) 0.182 | drug effect ([3]; 48 h) 0.15 | drug effect ([3]; 72 h) 0.236

CC(C)C(NC(=O)Cc1cccc2ccccc12)C(=O)Nc1cccc(C#N)c1 (configuration not stated)
68.8%: XTT viability [1]
inactive: phenotypic severity score ([2]; 24 h) 0 | phenotypic severity score ([2]; 48 h) 0 | phenotypic severity score ([2]; 72 h) 0 | drug effect ([3]; 24 h) 0.15 | drug effect ([3]; 48 h) 0.222 | drug effect ([3]; 72 h) 0.333
